Data published in PubChem BioAssay (NCI).
This is part of a sample that, as a whole, favours compounds with a hit. Of some 79,000 tested, about 15% had one in any assay. Rule as the data show it: active = growth inhibition above about 70%; inactive = the rest.

What was measured:
[1] = NCI Yeast Anticancer Drug Screen. Data for the rad50 strain (AID 155);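 also: 0% = growth of vehicle-only cultures of the same strain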; conditions: S. cerevisiae rad50 strain growth inhibition; at 50.0 µM; stronger effect = higher value
Procedure, shortened: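 A DNA repair-deficient yeast mutant serves as the test organism; compound-induced growth inhibition is calculated against vehicle-treated cells.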

[2] = NCI Yeast Anticancer Drug Screen. Data for the mec2-1 strain (AID 157); conditions: S. cerevisiae mec2-1 strain, at 50.0 µM, stronger effect = higher value
Procedure, shortened: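 Mutant yeast (mec2-1) grown with compound; growth inhibition relative to vehicle control reported.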

[3] = NCI Yeast Anticancer Drug Screen. Data for the sgs1 mgt1 strain (AID 161);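 also: 0% = growth of cultures given vehicle only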; conditions: S. cerevisiae sgs1 mgt1 strain, at 50.0 µM, stronger effect = higher value
Procedure, shortened: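 Growth of a repair-deficient yeast mutant was monitored after compound treatment and expressed as inhibition relative to vehicle-treated cultures.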

[4] = NCI Yeast Anticancer Drug Screen. Data for the cln2 rad14 strain (AID 165);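 also: 0% = growth equal to vehicle treated cultures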; conditions: S. cerevisiae cln2 rad14 strain, at 50.0 µM, stronger effect = higher value
Procedure, shortened: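 Readout is yeast growth inhibition versus vehicle-treated controls, using a strain with cln2 and rad14 alterations exposed to compound.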

[5] = NCI Yeast Anticancer Drug Screen. Data for the bub3 strain (AID 167); conditions: S. cerevisiae bub3 mutant strain, at 50.0 µM, stronger effect = higher value
Procedure, shortened: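 Inhibition values come from growth of compound-treated mutant yeast normalised to vehicle-treated controls.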

[6] = NCI Yeast Anticancer Drug Screen. Data for the mlh1 rad18 strain (AID 175); conditions: S. cerevisiae mlh1 rad18 strain growth inhibition; at 50.0 µM; stronger effect = higher value
Procedure, shortened: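 Genetically defined yeast (DNA repair-deficient) exposed to compounds; growth inhibition determined relative to vehicle.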

Measured: growth inhibition

CC1CCC(C(=O)O)N1 (centres undefined)
inactive: [1] 29.6% | [2] 6.5% | [3] 1.7% | [4] 4.45% | [5] -3.2%

Cc1cc2ccccc2c(O)c1C#N
inactive: [1] 32.5% | [2] 17.9% | [3] 6.3% | [4] -4.3% | [5] 1.3%

NC(C(=O)O)c1ccc([N+](=O)[O-])cc1 (centres undefined)
inactive: [1] -0.45% | [2] -14.1% | [3] 8.8% | [4] 7.25% | [5] -0.4%

CCC(C#N)(CC)c1ccccc1
inactive: [1] 16% | [2] 13.4% | [3] 11.1% | [4] 12.7% | [5] -3.2%

COC(=O)Nc1nc2ccc(C(=O)c3cccs3)cc2[nH]1
inactive: [1] -1.25% | [2] 33.4% | [3] 17.5% | [4] -35% | [5] 24.4%

COc1cc([C@@H]2c3cc4c(cc3[C@H](O)[C@H]3COC(=O)[C@H]23)OCO4)cc(OC)c1OC
inactive: [1] -4.8% | [2] -8.55% | [3] 9.05% | [4] 5.1% | [5] 3.6%

CC(=O)OCC1OC(OC2=C(CC=C(C)C)C(=O)c3ccccc3C2=O)C(OC(C)=O)C(OC(C)=O)C1OC(C)=O (centres undefined)
inactive: [1] -7.2% | [2] 3.85% | [3] -17.4% | [4] -15% | [5] -12.7% | [6] -6.6%

CC(C)OC(=O)c1cc(NC(=S)OC(C)C)ccc1Cl
inactive: [1] 3.95% | [2] 10.2% | [3] 22.9% | [4] 15.3% | [5] 32.5%

COc1ncnc2c1cnn2C
inactive: [1] 7.6% | [2] 3.6% | [3] 13.3% | [4] -35.1% | [5] -3.85%

c1ccc2c(c1)Sc1ccccc1S2
inactive: [1] -6.95% | [2] 6.8% | [3] 22.1% | [4] -19.6% | [5] -3.6%

CC(=O)c1ccc2c(ccc3ccccc32)c1
inactive: [1] -13.1% | [2] -16.3% | [3] -12.6% | [4] -14.6% | [5] -5.4%

C=CCCCCCCCCCOC(C)=O
inactive: [1] -14.3% | [2] -41.1% | [3] -20.4% | [4] -9.5% | [5] -2.8%

CN(C)Cc1cc(C(C)(C)CC(C)(C)C)ccc1O
inactive: [1] 38.2% | [2] -3.2% | [3] 6.3% | [4] -43.9% | [5] 17.1%

O=C(O)CCC(=O)OC(C1CO1)C(OC(=O)CCC(=O)O)C1CO1 (centres undefined)
inactive: [1] -0.85% | [2] -16.5% | [3] -7.3% | [4] 3.3% | [5] -11.6%

O=C1C=CC2=C3c4cc(O)c(O)cc4CC3(O)COC2=C1O (centres undefined)
inactive: [1] -40.6% | [2] -45.4% | [3] -9.1% | [4] -6.7% | [5] -5.7%

Cc1cc(Cc2cc(C)c(N)cc2N)c(N)cc1N
inactive: [1] -1.6% | [2] -49.4% | [3] -23.9% | [4] 15.2% | [5] -2.25%

CC(=O)C1CCCCC1
inactive: [1] 26.7% | [2] 11.2% | [3] 4.5% | [4] 11.7% | [5] 1.2%

COC(=O)C(O)c1ccccc1 (centres undefined)
inactive: [1] 21.4% | [2] 11.3% | [3] 5.55% | [4] 23.7% | [5] 11.1%

O=C1C=CC(=O)N1c1ccc(I)cc1Cl
inactive: [1] 29.9% | [2] 18.3% | [3] 44.1% | [4] 23.8% | [5] 32.3%

C=CCc1cc(C(C)=O)cc(OC)c1O
inactive: [1] -16.1% | [2] -6.7% | [3] 5.7% | [4] -16.5% | [5] -34.4%

CC(=O)OC1CC2C(C)(C)OC3CC(=O)OCC32C2CCC3(C)C(=CCC3c3ccoc3)C12C (centres undefined)
inactive: [1] 6.45% | [2] -5.7% | [3] -26.6% | [4] 17.8% | [5] -10.3% | [6] 1.1%

CCOC(=O)CNN
inactive: [1] -7.2% | [2] 9.3% | [3] -12.2% | [4] 9.75% | [5] -14.8%

O=c1cc(-c2ccccc2)[nH]c2c1CCCC2
inactive: [1] -17.8% | [2] -21.4% | [3] -12.2% | [4] -23.8% | [5] 0.95%

S=c1nn[nH]c2ccccc12
inactive: [1] 17.4% | [2] 22.6% | [3] 8.6% | [4] 8.1% | [5] 7.8%

CCCCCC(C)(CC(=O)O)CC(=O)O
inactive: [1] -18.6% | [2] -15.3% | [3] -21.4% | [4] -27.8% | [5] 0.7%

CC(C)(C)n1nc(C2CC2)c(Br)c1NC(=O)c1ccccc1F
inactive: [1] -6.6% | [2] -12.2% | [3] 8.7% | [4] 3.25% | [5] 5.55%

O=P(O)(O)OCC(O)CO (centres undefined)
inactive: [1] -4.6% | [2] -7.3% | [3] 8.95% | [4] 25.3% | [5] -22.1%

Cc1cc2nc(CC(=O)c3ccccc3)c(=O)[nH]c2cc1C
inactive: [1] 15.7% | [2] 0.95% | [3] 13.3% | [4] 9.4% | [5] -15.7%

O=C(CCl)Nc1ccc2c(c1)C(=O)c1ccc(NC(=O)CCl)cc1C2=O
inactive: [1] 6.3% | [2] -4.85% | [3] 4.15% | [4] 1.7% | [5] -21.2%

CCCCCCCCCCC(C)Br (centres undefined)
inactive: [1] 19.9% | [2] -12.1% | [3] 10.3% | [4] 1.3% | [5] 28.6%

CC(C)=CC(=O)OC(=O)C=C(C)C
inactive: [1] -25.3% | [2] -48.4% | [3] -21.2% | [4] 1.8% | [5] -36.6%

NC(=O)c1ccc(N=C(N)N=C(N)N)cc1
inactive: [1] 7.3% | [2] -15.6% | [3] -20% | [4] -36.2% | [5] -11.8%

OCCN(CCO)C(=S)S
inactive: [1] 2.15% | [2] -5.75% | [3] 1.1% | [4] -1.8% | [5] 4.95% | [6] -0.85%

CCN(CC)c1ccc2nc3ccc(=[N+](CC)CC)cc-3oc2c1
inactive: [1] -213% | [2] -192% | [3] -187% | [4] -165% | [5] -246%

O=[N+]([O-])c1ccc(N=Nc2ccccc2)cc1
inactive: [1] 11.4% | [2] 12.2% | [3] -1.1% | [4] 21.2% | [5] -5.2%

O=C1C[C@H](c2ccccc2)[C@H](c2ccccc2)C1
inactive: [1] 24.2% | [2] 4.85% | [3] 10.4% | [4] -4.25% | [5] -5.55%

CNC(=O)c1ccccc1CC1(O)c2ccccc2Oc2ccccc21
inactive: [1] 0.4% | [2] -13.5% | [3] 9.05% | [4] 0.7% | [5] -9.25%

CN(C)CCC(=O)c1ccc(O)cc1
inactive: [1] 4.6% | [2] 8.65% | [3] 3.25% | [4] -22.2% | [5] -14.8% | [6] -9.45%

CCC(=O)Oc1ccc(OC)cc1
inactive: [1] 23.1% | [2] -13.4% | [3] 2.9% | [4] 29.4% | [5] 3.9% | [6] 23.6%

Cc1cc2nc(CO)[nH]c2cc1C
inactive: [1] -2.95% | [2] -40% | [3] -24.2% | [4] 7.55% | [5] -5.65% | [6] 1.8%

COc1ccccc1NC(=O)c1cc2cc(Br)ccc2cc1O
inactive: [1] 34.8% | [2] 41.1% | [3] 55.7% | [4] 41.6% | [5] 49% | [6] 34.2%

N#Cc1c(N)sc(=S)c2c1CCCC2
inactive: [1] 9.65% | [2] 9.85% | [3] 29.4% | [4] 1.8% | [5] -2.05% | [6] 11.4%

CC(CC(=O)c1ccccc1)c1ccccc1 (centres undefined)
inactive: [1] -7.9% | [2] -18.4% | [3] -10.7% | [4] -13.7% | [5] -19.4% | [6] 10.2%

CCOC(=O)c1cc(/C=C/c2cccc(Cl)c2)on1
inactive: [1] 57.2% | [2] 27.6% | [3] 25.9% | [4] 26.1% | [5] 8.1% | [6] 47.4%

c1c(-c2cc(C3CC3)[nH]n2)n[nH]c1C1CC1
inactive: [1] -62% | [2] -0.25% | [3] -17.6% | [4] -16.4% | [5] 1.8% | [6] 2.35%

CCN1C(=O)/C(=C/C=C/N(C)c2ccccc2)SC1=S
inactive: [1] 0.9% | [2] -13.3% | [3] 3.25% | [4] 9.05% | [5] 20.9% | [6] 7.85%

COc1cc(C2NC(=O)C(C#N)=C(Nc3cccc(C)c3)S2)ccc1O (centres undefined)
inactive: [1] -2.7% | [2] -18.8% | [3] 13.4% | [4] 1% | [5] -6.15% | [6] -16.9%

O=C(O)CCC(NC(=O)OCc1ccccc1)C(=O)O (centres undefined)
inactive: [1] -4.05% | [2] 2.55% | [3] -8.45% | [4] 9.55% | [5] -21.2% | [6] -5.15%
